Results as given in PubChem BioAssay (NCATS).
“And” between values parts separate entries of the source, which are not always exact repeats. Identical values can stand only once. Results filed as inconclusive are left out. Entries that show only a call come without a potency. Some compounds were tested as several samples or in several runs, with calls that do not always agree. The source made the active and inactive calls. Unless noted, the call rests on the fitted dose curve; in most records, active means well fitted curve in the direction sought with a large enough effect; inconclusive means small, poorly fitted or top-dose-only effect, or another doubt; inactive means no such curve, though single readings can be large; an effect the other way counts as inactive or inconclusive.

Tests used:
[1] = biological target: Beta-2 adrenergic receptor (Homo sapiens) (UniProt P07550); experiment: qHTS validation assay of beta-arrestin-biased ligands of beta2-adrenergic receptor (AID 485366)
Chain of Beta-2 adrenergic receptor (Homo sapiens) (P07550 whole entry, looked up): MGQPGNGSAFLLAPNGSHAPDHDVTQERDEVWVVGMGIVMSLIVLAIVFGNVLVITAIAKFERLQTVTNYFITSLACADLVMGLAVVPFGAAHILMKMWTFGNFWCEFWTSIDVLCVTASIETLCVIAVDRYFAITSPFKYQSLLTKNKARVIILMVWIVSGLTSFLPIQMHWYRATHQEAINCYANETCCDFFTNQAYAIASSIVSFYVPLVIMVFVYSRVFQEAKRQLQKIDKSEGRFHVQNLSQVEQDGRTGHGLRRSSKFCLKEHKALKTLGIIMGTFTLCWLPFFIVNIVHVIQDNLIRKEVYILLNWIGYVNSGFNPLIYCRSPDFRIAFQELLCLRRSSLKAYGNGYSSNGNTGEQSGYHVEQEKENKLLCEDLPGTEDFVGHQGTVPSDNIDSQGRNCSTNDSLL
How it was run: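 Screening used a titration range of up to 46 microM in a beta-arrestin recruitment Tango luciferase assay. Cells in 1% FBS medium were treated 18 hr at 37 degrees C, and luminescence was normalized to %Activity.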

[2] = biological target: Thioredoxin reductase 1, cytoplasmic (Rattus norvegicus) (UniProt O89049); experiment: qHTS Assay for Substrates of Mammalian Selenoprotein Thioredoxin Reductase 1 (TrxR1) (AID 488772);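 further: series mostly up to about 57 µM; a drop in NADPH fluorescence below the no-compound background marks a TrxR1 substrate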
Chain of Thioredoxin reductase 1, cytoplasmic (Rattus norvegicus) (O89049 whole entry, looked up): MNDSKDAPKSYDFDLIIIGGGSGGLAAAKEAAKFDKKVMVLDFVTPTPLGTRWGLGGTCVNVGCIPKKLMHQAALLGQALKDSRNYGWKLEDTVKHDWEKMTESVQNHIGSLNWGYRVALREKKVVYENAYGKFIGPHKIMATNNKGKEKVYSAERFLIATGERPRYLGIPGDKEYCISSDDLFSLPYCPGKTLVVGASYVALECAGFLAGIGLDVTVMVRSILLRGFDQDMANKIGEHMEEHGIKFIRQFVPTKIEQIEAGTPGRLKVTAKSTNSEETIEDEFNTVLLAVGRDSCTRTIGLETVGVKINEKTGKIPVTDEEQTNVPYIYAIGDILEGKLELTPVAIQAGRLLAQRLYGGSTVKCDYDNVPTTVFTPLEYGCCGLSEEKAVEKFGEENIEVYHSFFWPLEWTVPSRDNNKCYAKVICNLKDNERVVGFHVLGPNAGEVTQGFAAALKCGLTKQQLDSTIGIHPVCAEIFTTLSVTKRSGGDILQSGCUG
How it was run: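 In this dual-purpose format, potential substrates are identified from the first fluorescence read after selenite addition, not from the 8-minute delta. Rat enzyme is preincubated with NADPH and then with compound at ~22 deg C.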

[3] = biological target: Thioredoxin reductase 1, cytoplasmic (Rattus norvegicus) (UniProt O89049); experiment: qHTS Assay for Inhibitors of Mammalian Selenoprotein Thioredoxin Reductase 1 (TrxR1) (AID 488773); details: Potency: inhibition;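 further: drop in NADPH fluorescence over an 8 min run after selenite addition; series mostly up to about 57 µM; nearly all actives have a fitted effect of over 40% in size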
How it was run: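 Inhibition is scored from the loss of NADPH fluorescence between first and last reads of an 8-min kinetic run. Selenite (400 uM) was the substrate, added after 15 min compound preincubation at room temperature.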

[4] = biological target: Flap endonuclease 1 (Homo sapiens) (UniProt P39748); experiment: qHTS Validation Assay for the Inhibitors of Human Flap endonuclease 1 (FEN1) (AID 488816); further: potency means the concentration at half of the fitted maximal effect
How it was run: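 Enzyme reagent 10 nM; cpds pinned; 15 min RT preinc.; substrate 50 nM final; reads t=0 and 15 min; no-enzyme buffer wells as neg. control; normalized data, 4-parameter Hill fit.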

[5] = biological target: M-phase phosphoprotein 8 (Homo sapiens) (UniProt Q99549); experiment: qHTS Validation Assay for Inhibitors for MPP8 Chromodomain Interactions with Methylated Histone Tails (AID 488949); further: nearly all actives have a fitted effect of over 55% in size; further: potency means the concentration at half of the fitted maximal effect
How it was run: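 MPP8 (50 nM) was pre-bound to 50 nM biotinylated H3(1-18)K9me3 peptide in PBS pH 7.4 with 0.01% Tween-20. Compounds were then added for 30 min at room temperature, and complex disruption was read by AlphaScreen with streptavidin donor and nickel-chelate acceptor beads.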

[6] = biological target: Methanococcus maripaludis chaperonin (MmCpn) (UniProt Q6LX38); experiment: High-Throughput Screening for Modulators of Cytosolic Chaperonin Activity: MmCpn Primary Screen (AID 488978);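 further: 50 nM MmCpn enzyme hydrolysing 30 µM ATP at 37 °C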
How it was run: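 MmCpn at 50 nM final was preincubated 5 min at RT with compound. ATP was then added at 30 uM final for 10 min at 37 C. ADP formed was detected by Transcreener HTRF (665/590 nm).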

[7] = biological target: Transient receptor potential cation channel subfamily V member 1 (Homo sapiens) (UniProt Q8NER1); experiment: HTS Assay for Compounds that Act as Enhancers of the Vanilloid Receptor 1 (AID 488979)
How it was run: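 TRPV1 cells loaded with Fluo-8 calcium dye; compound added and Ca2+ signal (ex 480/em 520 nm) followed 3 min, then capsaicin at EC20 added and read 2 more min to detect enhancement.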

[8] = biological target: Thyrotropin receptor (Homo sapiens) (UniProt P16473); experiment: qHTS Assay for Antagonists of the Thyroid Stimulating Hormone Receptor (AID 488980); further: series mostly up to about 58 µM
Chain of Thyrotropin receptor (Homo sapiens) (P16473 whole entry, looked up): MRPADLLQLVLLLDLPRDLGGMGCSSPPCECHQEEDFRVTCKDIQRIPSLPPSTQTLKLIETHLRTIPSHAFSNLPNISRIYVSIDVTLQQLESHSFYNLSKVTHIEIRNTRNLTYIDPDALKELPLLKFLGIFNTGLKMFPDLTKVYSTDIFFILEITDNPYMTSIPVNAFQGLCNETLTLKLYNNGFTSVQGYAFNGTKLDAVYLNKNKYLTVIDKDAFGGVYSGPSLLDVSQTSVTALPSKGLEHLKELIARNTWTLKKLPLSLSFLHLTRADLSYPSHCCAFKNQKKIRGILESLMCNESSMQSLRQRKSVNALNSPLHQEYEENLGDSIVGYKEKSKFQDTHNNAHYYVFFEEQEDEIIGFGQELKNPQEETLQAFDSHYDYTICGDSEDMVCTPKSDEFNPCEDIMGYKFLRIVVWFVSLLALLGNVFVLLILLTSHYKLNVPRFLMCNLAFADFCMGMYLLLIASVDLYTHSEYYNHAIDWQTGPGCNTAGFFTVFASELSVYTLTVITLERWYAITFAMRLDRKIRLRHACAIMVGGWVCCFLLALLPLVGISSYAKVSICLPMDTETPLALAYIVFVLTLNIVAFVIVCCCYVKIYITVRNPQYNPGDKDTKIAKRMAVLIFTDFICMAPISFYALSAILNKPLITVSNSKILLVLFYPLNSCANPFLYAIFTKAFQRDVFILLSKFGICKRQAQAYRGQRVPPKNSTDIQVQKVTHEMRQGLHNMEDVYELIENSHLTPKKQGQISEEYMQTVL
How it was run: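 TSHR-transfected HEK293 cells (2000/well) in HEPES-buffered HBSS with 70 uM RO 20-1724 were stimulated with 4 nM TSH (EC80, final) in the presence of compound. cAMP was measured by HTRF competition after lysis and 30 min at RT.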

[9] = biological target: D(1A) dopamine receptor (Homo sapiens) (UniProt P21728); experiment: HTS Assay for Allosteric Agonists of the Human D1 Dopamine Receptor: Primary Screen for Agonists (AID 488981); further: potency means the concentration at half of the fitted maximal effect
Chain of D(1A) dopamine receptor (Homo sapiens) (P21728 whole entry, looked up): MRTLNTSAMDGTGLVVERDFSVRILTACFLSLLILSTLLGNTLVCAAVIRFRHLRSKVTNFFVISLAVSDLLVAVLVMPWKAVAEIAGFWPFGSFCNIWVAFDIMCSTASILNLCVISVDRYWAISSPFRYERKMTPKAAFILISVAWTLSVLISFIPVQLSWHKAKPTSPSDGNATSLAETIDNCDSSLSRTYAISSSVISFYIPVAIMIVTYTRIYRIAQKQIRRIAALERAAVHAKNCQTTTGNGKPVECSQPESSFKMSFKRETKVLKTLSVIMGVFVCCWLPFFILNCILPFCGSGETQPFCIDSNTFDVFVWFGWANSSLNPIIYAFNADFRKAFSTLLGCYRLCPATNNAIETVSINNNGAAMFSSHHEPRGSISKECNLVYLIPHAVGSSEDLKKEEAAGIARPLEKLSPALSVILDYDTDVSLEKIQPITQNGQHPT
How it was run: (§1)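 Tetracycline-induced HEK293 Trex D1 cells with forced coupling to calcium, loaded with no-wash calcium dye; kinetic fluorescence read 180 s after compound addition for agonism, then a further 180 s after an EC20 dopamine challenge for potentiation.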

[10] = biological target: D(1A) dopamine receptor (Homo sapiens) (UniProt P21728); experiment: HTS Assay for Allosteric Agonists of the Human D1 Dopamine Receptor: Primary Screen for Potentiators (AID 488982)
How it was run: as §1

[11] = biological target: D(1A) dopamine receptor (Homo sapiens) (UniProt P21728); experiment: HTS Assay for Allosteric Agonists of the Human D1 Dopamine Receptor: Primary Screen for Antagonists (AID 488983);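 further: calcium flux response to an EC80 dopamine challenge measured with no-wash dye; nearly all actives have a fitted effect of over 65% in size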
How it was run: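 Kinetic fluorescence at 1 cycle/sec tracked intracellular calcium in force-coupled, tetracycline-inducible HEK293 T-REx D1 cells. Loss of response to an EC80 dopamine dose, given 180 s after compound, marked antagonists.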

[12] = Validation screen for small molecules that induce genotoxicity in human embryonic kidney (HEK293T) cells expressing luciferase-tagged ELG1 (AID 493106); further: potency means the concentration at half of the fitted maximal effect
How it was run: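 Cells were dispensed at 2,000 per well, then 23 nL compound or DMSO was pinned in. After 16 hr at 37 °C and 5% CO2, ONE-Glo reagent was added. Luciferase activity was measured following 30 min at room temperature.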

[13] = biological target: ATPase family AAA domain-containing protein 5 (Homo sapiens) (UniProt Q96QE3); experiment: Validation screen for small molecules that inhibit ELG1-dependent DNA repair in human embryonic kidney (HEK293T) cells expressing luciferase-tagged ELG1 (AID 493107); further: nearly all actives have a fitted effect of over 70% in size; further: potency means the concentration at half of the fitted maximal effect
Chain of ATPase family AAA domain-containing protein 5 (Homo sapiens) (Q96QE3 whole entry, looked up, the tested form may be a part): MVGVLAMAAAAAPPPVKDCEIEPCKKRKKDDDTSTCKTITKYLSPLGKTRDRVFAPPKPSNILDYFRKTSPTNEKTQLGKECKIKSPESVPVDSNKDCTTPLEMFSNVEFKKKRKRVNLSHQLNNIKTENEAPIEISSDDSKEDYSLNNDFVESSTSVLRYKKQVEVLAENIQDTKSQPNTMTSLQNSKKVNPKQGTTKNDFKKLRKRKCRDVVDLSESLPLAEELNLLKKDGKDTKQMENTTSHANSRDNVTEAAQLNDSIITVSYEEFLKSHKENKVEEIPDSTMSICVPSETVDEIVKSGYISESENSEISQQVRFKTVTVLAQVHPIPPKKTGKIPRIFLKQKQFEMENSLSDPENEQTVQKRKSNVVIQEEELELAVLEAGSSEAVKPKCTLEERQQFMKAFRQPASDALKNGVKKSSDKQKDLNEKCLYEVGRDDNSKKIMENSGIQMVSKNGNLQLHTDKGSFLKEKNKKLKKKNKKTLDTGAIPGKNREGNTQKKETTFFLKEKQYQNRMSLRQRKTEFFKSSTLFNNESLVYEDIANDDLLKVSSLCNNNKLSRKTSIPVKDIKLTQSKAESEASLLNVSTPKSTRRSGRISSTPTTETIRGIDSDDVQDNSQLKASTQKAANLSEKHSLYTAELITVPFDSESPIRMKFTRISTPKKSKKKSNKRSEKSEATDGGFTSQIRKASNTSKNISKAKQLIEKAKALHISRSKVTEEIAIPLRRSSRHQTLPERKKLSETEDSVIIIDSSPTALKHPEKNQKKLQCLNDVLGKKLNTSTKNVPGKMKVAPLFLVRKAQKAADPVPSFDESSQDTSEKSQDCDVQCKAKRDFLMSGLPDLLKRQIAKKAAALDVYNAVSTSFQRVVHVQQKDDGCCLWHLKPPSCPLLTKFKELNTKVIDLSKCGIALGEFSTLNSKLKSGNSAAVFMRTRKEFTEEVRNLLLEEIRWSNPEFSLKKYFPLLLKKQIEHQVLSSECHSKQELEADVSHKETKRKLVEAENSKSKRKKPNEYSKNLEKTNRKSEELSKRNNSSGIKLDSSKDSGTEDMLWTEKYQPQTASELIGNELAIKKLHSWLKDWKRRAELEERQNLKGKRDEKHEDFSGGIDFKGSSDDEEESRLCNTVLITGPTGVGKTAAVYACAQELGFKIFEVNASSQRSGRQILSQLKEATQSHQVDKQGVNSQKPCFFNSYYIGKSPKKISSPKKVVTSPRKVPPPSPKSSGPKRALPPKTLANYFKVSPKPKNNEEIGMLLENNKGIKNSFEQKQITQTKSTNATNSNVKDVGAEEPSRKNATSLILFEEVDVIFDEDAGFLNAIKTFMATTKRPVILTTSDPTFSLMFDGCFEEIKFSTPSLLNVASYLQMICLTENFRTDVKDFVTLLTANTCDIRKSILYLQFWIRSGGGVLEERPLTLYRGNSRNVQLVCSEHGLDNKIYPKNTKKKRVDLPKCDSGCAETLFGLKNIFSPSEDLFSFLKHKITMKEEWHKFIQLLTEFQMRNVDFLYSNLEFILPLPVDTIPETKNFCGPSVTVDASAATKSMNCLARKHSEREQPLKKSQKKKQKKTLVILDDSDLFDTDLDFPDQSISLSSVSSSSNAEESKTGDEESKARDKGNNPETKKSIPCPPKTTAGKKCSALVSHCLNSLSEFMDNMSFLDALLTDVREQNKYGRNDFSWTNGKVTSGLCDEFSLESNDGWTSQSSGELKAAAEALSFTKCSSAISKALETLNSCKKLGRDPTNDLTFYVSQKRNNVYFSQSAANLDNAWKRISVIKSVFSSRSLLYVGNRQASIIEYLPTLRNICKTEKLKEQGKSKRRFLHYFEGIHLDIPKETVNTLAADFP
How it was run: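 Cells are dispensed in 1536-well format, then 5-fluorouridine and compound are pinned in. After a 16 hr incubation at 37 °C and 5% CO2, ONE-Glo is added and luciferase measured on a CCD imager.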

[14] = biological target: Thyrotropin-releasing hormone receptor (Homo sapiens) (UniProt P34981); experiment: qHTS for Small Molecule Agonists and Allosteric Enhancers of Human TRH Receptor: Validation Screen for Agonists (AID 493127;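 active means calcium activation more than 3 SD above the typical response in the agonist read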;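 further: intracellular calcium rise by fluo-8 fluorescence before TRH EC20 addition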); details: TRH receptor agonist cell assay; at 2 µM; stronger effect = higher value
Chain of Thyrotropin-releasing hormone receptor (Homo sapiens) (P34981 whole entry, looked up): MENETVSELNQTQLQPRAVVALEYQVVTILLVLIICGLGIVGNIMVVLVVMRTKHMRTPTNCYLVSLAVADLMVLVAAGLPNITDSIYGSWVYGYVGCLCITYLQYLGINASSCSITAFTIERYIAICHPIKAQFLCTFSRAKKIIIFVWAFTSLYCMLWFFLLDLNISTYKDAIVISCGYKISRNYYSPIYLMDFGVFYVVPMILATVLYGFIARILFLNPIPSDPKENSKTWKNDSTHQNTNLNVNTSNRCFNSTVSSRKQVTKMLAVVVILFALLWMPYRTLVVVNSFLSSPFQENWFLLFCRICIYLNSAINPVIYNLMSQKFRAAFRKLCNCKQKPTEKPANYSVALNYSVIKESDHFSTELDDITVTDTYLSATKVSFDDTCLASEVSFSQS
How it was run: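 Compounds are added by online pintool to dye-loaded TRHR cells while fluorescence is recorded every second. A rise in calcium signal during the agonist read marks activation; a later 10 nM TRH addition (EC20) serves the separate enhancer mode.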

[15] = biological target: ATP-dependent 6-phosphofructokinase (Trypanosoma brucei brucei) (UniProt O15648); experiment: qHTS Validation Assay to Find Inhibitors of T. brucei phosphofructokinase (AID 485368)
Chain of ATP-dependent 6-phosphofructokinase (Trypanosoma brucei brucei) (O15648 whole entry, looked up): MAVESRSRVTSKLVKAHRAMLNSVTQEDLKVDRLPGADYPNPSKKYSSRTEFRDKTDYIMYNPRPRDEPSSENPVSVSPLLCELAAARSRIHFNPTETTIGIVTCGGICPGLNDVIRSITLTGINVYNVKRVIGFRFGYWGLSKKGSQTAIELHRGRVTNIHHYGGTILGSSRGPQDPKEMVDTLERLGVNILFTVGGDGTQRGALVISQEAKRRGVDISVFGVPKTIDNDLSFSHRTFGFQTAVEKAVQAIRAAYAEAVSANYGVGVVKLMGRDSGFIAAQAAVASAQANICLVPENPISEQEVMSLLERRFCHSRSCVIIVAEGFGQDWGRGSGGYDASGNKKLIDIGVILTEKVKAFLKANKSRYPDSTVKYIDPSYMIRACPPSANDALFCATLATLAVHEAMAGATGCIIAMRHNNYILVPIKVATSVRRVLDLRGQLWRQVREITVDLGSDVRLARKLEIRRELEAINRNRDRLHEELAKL
How it was run: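 PFK-generated ADP was measured after 45 min at room temperature using ADP-Glo. The reaction contained 0.5 mM F6P and 0.1 mM ATP.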

[16] = Quantitative high throughput screen for delayed death inhibitors of the malarial parasite plastid, 96 hour incubation (AID 488745); further: nearly all actives have a fitted effect of over 70% in size; further: potency means the concentration at half of the fitted maximal effect
How it was run: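 Readout is firefly luciferase luminescence from an integrated reporter in P. falciparum; lower signal marks inhibited growth. Cultures at 2% hematocrit and 0.1% parasitemia were treated with compound across two generations (96 h, 37 C, 5% CO2).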

[17] = Quantitative high throughput screen for delayed death inhibitors of the malarial parasite plastid, 48 hour incubation (AID 488752); further: nearly all actives have a fitted effect of over 65% in size; further: potency means the concentration at half of the fitted maximal effect
How it was run: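 First, compound was pinned into RPMI 1640 medium containing 0.5% Albumax. Next, reporter-parasite-infected erythrocytes were added to 2% hematocrit and 0.1% parasitemia. After 48 h at 37 C under 5% CO2, luciferase detection reagent was added and luminescence read.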

[18] = biological target: Chromobox protein homolog 1 (Homo sapiens) (UniProt P83916); experiment: qHTS Validation Assay for Inhibitors of HP1-beta Chromodomain Interactions with Methylated Histone Tails (AID 488953); further: nearly all actives have a fitted effect of over 50% in size; further: potency means the concentration at half of the fitted maximal effect
Chain of Chromobox protein homolog 1 (Homo sapiens) (P83916 whole entry, looked up): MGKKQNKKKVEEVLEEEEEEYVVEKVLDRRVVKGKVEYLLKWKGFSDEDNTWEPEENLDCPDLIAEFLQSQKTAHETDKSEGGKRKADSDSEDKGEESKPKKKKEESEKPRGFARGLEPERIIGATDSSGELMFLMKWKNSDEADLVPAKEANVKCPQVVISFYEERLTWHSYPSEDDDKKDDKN
How it was run: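 Disruption of preformed HP1-beta:H3K9me3 peptide complexes (both 50 nM, PBS pH 7.4 with 0.01% Tween-20) is measured by AlphaScreen after 30 min compound exposure at room temperature, using streptavidin donor and nickel chelate acceptor beads at 10 ug/mL final.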

SMILES	outcome [1]	outcome [2]	Potency [3]	Potency [4]	Potency [5]	outcome [6]	outcome [7]	outcome [8]	Potency [9]	Potency [10]	Potency [11]	Potency [12]	Potency [13]	activation [14]	Potency [15]	Potency [16]	Potency [17]	Potency [18]
O=C1NC(=O)c2cc(Nc3ccccc3)c(Nc3ccccc3)cc21	inactive	inactive	inactive	inactive	31.6 µM (active)	inactive	inactive	inactive	inactive	inactive	inactive	inactive	13 µM (active)	6% (inactive)				
CSC(=N)N		inactive	inactive	inactive	inactive	inactive			inactive	inactive	inactive	inactive	inactive		inactive	inactive	inactive	inactive
COc1ccc(CCN(C)CCc2ccc(OC)c(OC)c2)cc1OC		inactive	inactive	inactive	inactive	inactive	inactive	inactive	inactive	inactive	inactive	inactive	inactive	-4.19% (inactive)	inactive	inactive	inactive	inactive
N[C@@H](Cc1ccc(O)c(I)c1)C(=O)O		inactive	inactive	inactive	inactive	inactive	inactive	inactive	inactive	inactive	inactive	inactive	inactive	1.19% (inactive)	inactive	inactive	inactive	inactive
COc1cc(/C=C(\C#N)C(=O)Nc2nnc(C(F)(F)F)s2)ccc1OCc1ccc(C(F)(F)F)cc1C(F)(F)F	inactive	inactive	inactive	inactive	inactive	inactive			inactive	inactive	inactive		inactive					89.1 µM (active)
CN1CCN(c2nc3cc(C(F)(F)F)ccc3n3cccc23)CC1	inactive	inactive	inactive	inactive	inactive	inactive	inactive	inactive	inactive	inactive			inactive	1.06% (inactive)			8.28 µM (active)	
O=C1Nc2ccc(I)cc2/C1=C/c1cc(Br)c(O)c(Br)c1	inactive	inactive			14.1 µM (active) and 9.47 µM (active)	inactive	inactive	inactive		inactive		inactive	inactive	8.19% (inactive)			inactive	11.2 µM (active)
N[C@@H](CCC(=O)N[C@H](CSN=O)C(=O)NCC(=O)O)C(=O)O	inactive	inactive	inactive		inactive	inactive		inactive	inactive	inactive	inactive	inactive	inactive	1.31% (inactive)			inactive	
CN(C)S(=O)(=O)c1ccc2c(c1)/C(=C/c1cc3c([nH]1)CCCC3)C(=O)N2		inactive		inactive	17.8 µM (active) and inactive	inactive		inactive	12.6 µM (active)	inactive	inactive			26.3% (inactive)	inactive	3.7 µM (active)		
N#Cc1cc([N+](=O)[O-])c2sc(C(N)=O)[n+]([O-])c2c1		inactive	inactive		inactive	inactive			inactive		inactive		16.4 µM (active)					
CC(=O)[C@H]1CCC2C3CC=C4C[C@@H](OS(=O)(=O)O)CC[C@]4(C)C3CC[C@@]21C (some centres undefined)		inactive	inactive		inactive	inactive	inactive	inactive	inactive	inactive	inactive	inactive	inactive	-0.125% (inactive)		inactive	inactive	inactive
CC[n+]1c(/C=C/C=C2/N(C)c3ccccc3C2(C)C)sc2ccccc21		inactive	inactive	26.7 µM (active)	15 µM (active)	inactive			11.2 µM (active)	inactive	inactive	inactive	2.31 µM (active)					25.1 µM (active)
Nc1ccc(-c2ccc3ccccc3n2)cc1		inactive	inactive	inactive	inactive	inactive	inactive	inactive	inactive	inactive	inactive	2.59 µM (active)		4% (inactive)				
O=C1C2C=CC=CC2=NC(=S)N1CCN1CCC(=C(c2ccc(F)cc2)c2ccc(F)cc2)CC1 (centres undefined)		inactive	inactive	inactive	50.1 µM (active) and inactive	inactive		inactive	inactive	inactive		inactive	inactive	-4.38% (inactive)		inactive	inactive	
Cn1ccnc1		inactive	inactive		inactive	inactive	inactive	inactive	inactive			inactive	inactive	1.38% (inactive)	inactive	inactive	inactive	inactive
